Compound activity (PubChem BioAssay)
ClpP mod – qHTS Assay for Activators of ClpP | ATP-dependent Clp protease proteolytic subunit (Bacillus subtilis (strain 168)), P80244 | purified B. subtilis ClpP, FRET peptide cleavage, 20 min | Potency, µM (titrated, usually from 57.5 µM), for inactives: at the top dose activity change, negative = active | 340,000 tested, 1.9% active; active = well fitted falling curve with a large enough effect; inconclusive = small, poorly fitted or top-dose-only effect; inactive = no such curve, though single readings can be large or run the other way; also: potency is read from the fitted curve at half-maximal effect; the source files actives as falling curves though it sought activators and does not explain the sign; nearly all actives have a fitted effect of over 65% in size
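Purified B. subtilis ClpP, 10 microg/mL final in Tris/HCl pH8 with KCl, BSA, glycerol and Tween-20, cleaved an Abz/nitrotyrosine-quenched decapeptide. Fluorescence (ex 320, em 430) was read at 0 and 20 min at room temperature. Delta was normalized to 5.8 microM ADEP and DMSO/no-enzyme controls.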
gsp antagonist – antagonists of gsp mutant (McCune-Albright syndrome). gsp-mutant cells, cAMP HTRF, 30 min. Potency, µM (doses to about 76.9 µM), inactives show top-dose activity change, negative = inhibition, hits mostly inhibitors. 340,000 tested, 0.4% active. AID 624288; calls by dose curve; cell line not stated here;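 also: intracellular cAMP measured with PDE inhibitor Ro 20-1724 present during compound exposure; potency is read from the fitted curve at half-maximal effect; % is scaled to controls: 0 for no effect and ±100 for the full control effect; nearly all actives have a fitted effect of over 65% in size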
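Measurement of cellular cAMP by homogeneous time-resolved fluorescence following a 30 min compound exposure at 37C. The PDE inhibitor […] was present throughout; the assay buffer was DPBS with 0.05% BSA and 0.005% Tween 20.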
pAkt inh – blocks phosphorylation of Akt | Neuro2A IGF-stimulated pAkt S473 HTRF, 20 min; active compounds read low | activity change, % for hits at 50 µM | 360,000 tested, 0.32% active | AID 651550; in the data active = activity change below about -80%; inconclusive = mostly about -51% to -80%; also: % is scaled to controls: 0 for no effect and ±100 for the full control effect
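Neuro2A cells in DMEM with 0.5% FBS, overnight at 37 deg C, given compound at single 50 µM final, then IGF (6 nM final) for 20 min at 37 deg C. Lysed; phospho-Akt Ser473 by HTRF after 24 h, 665/615 ratio.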
RXFP1 antag – RXFP1 (human) relaxin receptor antagonism; Q9HBX9; HEK293-RXFP1, relaxin-stimulated cAMP HTRF, 30 min; active compounds read low; activity change, negative = inhibition, % at 57.5 µM; 350,000 tested, 0.59% active;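 active = activity change of -60% or lower, but not beyond a set lower limit; inconclusive = change between -60% and -40%, or beyond the set limit; inactive = change above -40%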; also: % is scaled to controls: 0 for no effect and ±100 for the full control effect
Target sequence (Q9HBX9 whole entry, looked up): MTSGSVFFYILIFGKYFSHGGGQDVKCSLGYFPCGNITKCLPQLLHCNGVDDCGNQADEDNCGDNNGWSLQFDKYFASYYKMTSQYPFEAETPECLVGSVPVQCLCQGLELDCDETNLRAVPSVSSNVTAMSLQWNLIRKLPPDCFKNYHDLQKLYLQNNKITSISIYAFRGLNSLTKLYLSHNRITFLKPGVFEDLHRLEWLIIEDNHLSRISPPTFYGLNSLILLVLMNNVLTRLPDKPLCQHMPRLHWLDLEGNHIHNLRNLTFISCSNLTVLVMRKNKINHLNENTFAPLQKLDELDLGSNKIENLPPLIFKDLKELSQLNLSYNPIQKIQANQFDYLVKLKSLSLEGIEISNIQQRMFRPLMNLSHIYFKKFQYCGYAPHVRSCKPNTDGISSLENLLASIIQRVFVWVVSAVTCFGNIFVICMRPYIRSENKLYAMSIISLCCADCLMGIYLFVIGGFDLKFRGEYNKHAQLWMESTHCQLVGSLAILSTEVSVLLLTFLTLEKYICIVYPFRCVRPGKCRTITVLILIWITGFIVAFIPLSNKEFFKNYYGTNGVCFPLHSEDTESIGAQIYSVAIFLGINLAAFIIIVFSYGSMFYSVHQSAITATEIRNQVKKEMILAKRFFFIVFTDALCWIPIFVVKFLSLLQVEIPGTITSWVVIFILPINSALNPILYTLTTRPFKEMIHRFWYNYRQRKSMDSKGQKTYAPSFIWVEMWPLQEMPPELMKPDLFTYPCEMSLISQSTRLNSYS
gsp ag – gsp mutant agonism; gsp mutant cells, cAMP HTRF, 30 min; Potency, µM (doses to about 76.9 µM), for inactives: at the top dose activation (cAMP increase), usual class: activators; 340,000 tested, 0.13% active; AID 624287; active = well fitted activation curve with a large enough effect; inconclusive = small, poorly fitted or top-dose-only effect, or another doubt; inactive = no such curve, though single readings can be large or run the other way; cell line not stated here;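 also: phosphodiesterase inhibitor Ro 20-1724 added with compounds to block cAMP breakdown; potency is read from the fitted curve at half-maximal effect; nearly all actives have a fitted effect of over 60% in size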
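Cells stably selected in G418 were plated at 2000/well, grown 16-24 hr, then given compounds in DMSO with the PDE inhibitor […] (300 uM solution added) for 30 min at 37C; cAMP was read by HTRF.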
RXFP1 ag – RXFP1 (human) receptor agonism | Q9HBX9 | HEK293T-RXFP1 cAMP TR-FRET, 30 min; response scale: percent of porcine relaxin response, buffer zero | Potency, µM (highest dose often 57.5 µM), without a hit: top-dose activation, most hits filed as activators | 370,000 tested, 0.3% active | AID 2676; active = well fitted activation curve with a large enough effect; inconclusive = small, poorly fitted or top-dose-only effect; also: potency is read from the fitted curve at half-maximal effect; % is scaled to controls: 0 for no effect and ±100 for the full control effect; nearly all actives have a fitted effect of over 60% in size
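HEK293 cells stably expressing RXFP1, treated 30 min at 37C with compounds plus PDE4 inhibitor Ro 20174; cAMP measured by HTRF TR-FRET. Normalized to buffer and 29 nM porcine relaxin; EC50 by Hill fit.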
An asterisk follows results filed as active; i = inactive; ? = inconclusive; · = no result shown; [ ] = remark or other dose. Hits are enriched below; roughly 2.7% of the tested compounds scored in any of these assays.

SMILES	ClpP mod	gsp antagonist	pAkt inh	RXFP1 antag	gsp ag	RXFP1 ag
COc1ccccc1N1C(=O)c2ccccc2NC1c1ccncc1 (stereo not given)	?	12%	i	6	28%	-1%
Cc1cc(-c2nnc(CCC(=O)NCC(C)c3ccccc3)o2)no1 (stereo not given)	-11%	7%	i	-16	0%[15.4 µM]	-2%
CC(=O)N(C(C)=O)N1C(=O)/C(=C/c2ccc(Cl)cc2)SC1=S	·	-6%	i	-109*	-15%[15.4 µM]	1%
COc1ccc(CCC(=O)NCc2ccc3c(c2)CCN3C(=O)c2cccc(C)c2)cc1	-8%	·	·	-96*	·	1%
CN(c1ccccc1)S(=O)(=O)c1cccc(C(=O)Nc2cccc(C(=O)NC3CC3)c2)c1	-1%	?	i	-18	13%	-2%
Cc1cccc(S(=O)Cc2ccc(C(=O)NC3CCCCCC3)o2)c1 (stereo not given)	-1%	·	·	-1	·	-7%
Cc1ccccc1Cc1c(C)nc2c(C(=O)NCc3ccc4c(c3)OCO4)cnn2c1C	104%	-12%	i	-22	-30%	5%
O=C(C1CCCCC1)N1CCN(c2ccnc3cc(Cl)ccc23)CC1	·	35µM*	i	-4	4%[15.4 µM]	1%
C[C@@H]1CN(S(=O)(=O)C(C)(C)C)[C@H](CCO)/C1=C\c1ccccc1	1%	3%	i	·	·	·
O=C(CNS(=O)(=O)c1cccs1)N1CCN(c2ccccc2F)CC1	0%	-19%	i	1	0%[15.4 µM]	4%
O=P(Cc1ccccc1)(Cc1ccccc1)c1ccccc1	32µM*	1%	i	-3	0%	·
FC(F)(F)c1ccccc1/C=N/n1c(C2CCCCC2)n[nH]c1=S	3%	-7%	i	-13	-18%	3%
CN(C)S(=O)(=O)c1ccc(N2CCCC2)c(C(=O)NNC(=O)COc2ccc(Cl)cc2)c1	-3%	4%	i	-17	-4%	4%
CCC1S/C(=C(\C#N)C(=O)NCc2ccco2)N(c2ccc(F)cc2)C1=O (stereo not given)	1%	2%	i	-12	13%	0%
CCCOc1ccc(C2C(=O)N(C3CCCCCC3)CC(=O)N2CCC2=CCCCC2)cc1OC (stereo not given)	0%	·	·	1	·	-5%
CCOC(=O)Cn1c(=NC(=O)c2nc3ccccc3s2)sc2cc(S(N)(=O)=O)ccc21	32µM*	10µM*	i	-30	-4%[15.4 µM]	24%
O=c1cc(-c2c(O)c3ccccc3n(Cc3ccccc3)c2=O)[nH][nH]1	·	-16%	i	-84*	0%[15.4 µM]	1%
Cn1c(N)c(C(=O)COC(=O)CNS(=O)(=O)c2ccc(Cl)c(Cl)c2)c(=O)n(C)c1=O	32µM*	-8%	i	-2	5%	2%
C/C(=N\NC(=O)c1ccc(-n2cnnn2)cc1)c1ccc(Cl)cc1	-2%	2%	i	11	-6%	1%
N#C/C(=C(/O)c1cc2ccccc2o1)c1nc2ccccc2s1	0%	-21%	i	0	-52%	0%
Cc1nc2nc(SCC(=O)NCc3ccccc3Cl)nn2c(C)c1Cc1ccccc1	-5%	·	·	-24	·	-3%
Cc1nn(C)c2c1c(-c1ccccc1)cc(=O)n2Cc1ccccc1Cl	28µM*	·	·	-13	·	2%
CCOC(=O)C(C)Sc1ccc2nnc(-c3ccc(OCC)cc3)n2n1 (stereo not given)	-6%	·	·	·	·	·
Cc1c(NC(=O)COC(=O)c2cc(-c3ccc(-c4ccccc4)cc3)nc3ccccc23)c(=O)n(-c2ccccc2)n1C	10µM*	-21%	i	7	4%	0%
COc1cc(C2C(C#N)=C(N)Oc3c2ccc2ccccc32)ccc1OCC(=O)Nc1ccccc1C (stereo not given)	-3%	-8%	-104%*	-9	-13%	1%
SMILES	ClpP mod	gsp antagonist	pAkt inh	RXFP1 antag	gsp ag	RXFP1 ag
Cc1nn(-c2ccccc2)c(C)c1/C=N/NC(=O)c1cccs1	25µM*	-10%	i	·	7%	2%
CCC1CCCN1Cn1cnc2c([nH]c3ccc(C)cc32)c1=O (stereo not given)	28µM*	10%	i	-11	0%[15.4 µM]	-1%
O=C(COc1cccc2ccccc12)Nc1ccc(Cl)cc1C(=O)O	-28%	?	i	-10	-13%	2%
O=C(c1cccn2c(=O)c3ccccc3nc12)N1CCN(Cc2ccc3c(c2)OCO3)CC1	?	-14%	i	5	28%	7%
S=c1[nH]nc(Cc2cccc3ccccc23)o1	28µM*	-7%	i	2	-63%	-1%
CCc1nnc(NC(=O)CCC(=O)N2CCN(Cc3ccccc3)CC2)s1	-1%	3%	i	-2	-24%	1%
COc1ccc(/C(C)=N/NC(=O)c2ccc(CSc3cccc4cccnc34)cc2)cc1OC	22µM*	-7%	i	10	-29%	5%
O=C(COC(=O)c1ccccc1NCCO)Nc1ccc(S(=O)(=O)NC2=NCCCCC2)cc1	14µM*	3%	i	0	?	·
Cc1ccc(OCCCCn2c(CCNC(=O)C3CCCCC3)nc3ccccc32)cc1	-3%	·	·	·	·	·
CN(C(=O)CSc1nc2ccccc2n1Cc1cccc(C(F)(F)F)c1)c1ccccc1	-1%	·	·	·	·	2%
c1ccc2c(c1)ccc1[nH]c3c(c12)CCCC3	18µM*	-13%	i	-8	-3%	·
O=C(COc1ccc2ccccc2c1Br)Nc1cccnc1	0%	17%	i	-15	6.3µM*	15%
CCOC(=O)N1CCN(c2ncnc3c2[nH]c2ccc(OC)cc23)CC1	25µM*	-7%	i	3	?	12%
O=C(CNC(=O)c1cc2c(n(-c3ccccc3)c1=O)CCCC2=O)c1ccccc1	28µM*	-6%	i	-14	4%	-2%
COc1cc(OC)cc(-c2nc3ccccc3c(=O)o2)c1	-29%	-13%	-99%*	-24	-12%	-2%
Cc1cccc(NS(=O)(=O)c2ccc(-n3cccn3)cc2)c1C	-1%	-14%	i	-7	-45%	4%
COc1ccc(C2Nc3ccccc3C(=O)N2c2ccccc2)cc1COc1ccccn1 (stereo not given)	28µM*	8%	i	10	3%	2%
CCn1nccc1NC(=O)c1ccc2sc([C@@H]3O[C@H](CO)[C@H](O)[C@H](O)[C@H]3O)nc2c1	-1%	·	i	·	·	·
N#Cc1nc(-c2ccc(OCc3ccc(Cl)cc3)cc2)oc1N1CCCCC1	4%	·	·	·	·	·
